Tests used:
[1] = tested on: Vero E6 infected with SARS-CoV-2; experiment: morphology score (similarity to uninfected cells); higher = more like uninfected cells; settings: 24 h
[2] = tested on: Vero E6 infected with SARS-CoV-2; experiment: SARS-CoV-2 infection rate relative to infected DMSO; higher = more infection, active = 60 or less; settings: 24 h

Row | Structure (SMILES) | morphology score [1] | SARS-CoV-2 infection rate [2]
1 | CN(C)c1cccc(Oc2cnc(Nc3cccc(O)c3)nc2)c1 (10 µM) | 0.0803 | 109% (inactive)
2 | CCC(N)C(O)c1ccc(O)c(O)c1 (configuration not stated) [ethylnorepinephrine] (10 µM) | -0.108 | 106% (inactive)
3 | O=C(Oc1ccccc1C(=O)O)c1ccccc1O [sasapyrine] (10 µM) | 0.0337 | 108% (inactive)
4 | CN1CCC(NC(=O)c2cc(-c3c(O)cc(O)cc3Oc3ccc([N+](=O)[O-])cc3)on2)CC1 (0.833333 µM) | 0.247 | 95.5% (inactive)
5 | COc1ccccc1OCC(O)CNC(C)C (configuration not stated) [moprolol] (10 µM) | 0.0947 | 100% (inactive)
6 | Oc1ccc(Cl)c2c1CCC2 [chlorindanol] (10 µM) | 0.109 | 102% (inactive)
7 | CCC(CC)Nc1cc(C)nc(Oc2c(C)cc(C)cc2C)c1C (10 µM) | 0.248 | 100% (inactive)
8 | CC(C)(C)C(=O)OCOC(=O)[C@@H]1N2C(=O)C[C@H]2S(=O)(=O)C1(C)C [sulbactam-pivoxil] (10 µM) | 0.184 | 89% (inactive)
9 | CC(=O)OC[C@H]1O[C@@H](n2ccc(=O)[nH]c2=O)[C@H](OC(C)=O)[C@@H]1OC(C)=O [uridine-triacetate] (10 µM) | -0.0249 | 112% (inactive)
10 | N[C@@H](Cc1ccc(O)cc1)C(=O)O [plovamer-acetate] (10 µM) | 0.0812 | 108% (inactive)
11 | c1cc2c(cc1C1CCCCC1)c1c3n2CCNC3CCC1 (configuration not stated) [tetrindole] (0.833333 µM) | -6.12e-06 | 108% (inactive)

Source: the supplement of paper PMC13380429
